ELG1 repair inh = qHTS screen for small molecules that inhibit ELG1-dependent DNA repair in human embryonic kidney (HEK293T) cells expressing luciferase-tagged ELG1 | HEK293T ELG1-luciferase reporter, luminescence, 16 h; DNA damage induced by 5-fluorouridine | Potency, µM (top dose mostly 46.1 µM), inactives show at the highest dose activity change, negative = inhibition, most hits filed as inhibitors | 330,000 compounds, 2.3% hits | AID 504467, 2011; also: % is scaled to controls: 0 for no effect and ±100 for the full control effect; nearly all actives have a fitted effect of over 55% in size
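Reporter activity after DNA damage by 5-fluorouridine is monitored. Compound-treated cells incubate 16 hr at 37 °C, then ONE-Glo is added for 30 min before luminescence reading.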
A549 viability = Nrf2 qHTS screen for inhibitors: counterscreen for cytotoxicity; A549 ARE-Fluc cells, CellTiter-Fluor viability, 18-24 h; Potency, µM (doses to about 46 µM), for the others: at the highest dose activity change, negative = cytotoxicity, most hits filed as inhibitors; 390,000 compounds, 0.16% hits; also: % is scaled to controls: 0 for no effect and ±100 for the full control effect
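A549 ARE-Fluc cells in 5% FBS OPTI-MEM, 5000 cells/well, rested 2 h then exposed to compounds in concentration-response for 18-24 h at 37 °C. Viability by CellTiter-Fluor fluorescence (Ex 405/Em 525) after 30 min; luciferase luminescence (BugLite, 15 min, RT) read afterwards.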
IDH1 R132H inh = qHTS for Inhibitors of mutant isocitrate dehydrogenase 1 (IDH1): qHTS | Isocitrate dehydrogenase [NADP] cytoplasmic (Homo sapiens), O75874 | IDH1-R132H enzyme, NADPH consumption, diaphorase/resazurin fluorescence | Potency, µM (highest dose often 76.6 µM), without a hit: top-dose activity change, negative = inhibition, usual class: inhibitors | 390,000 compounds, 0.093% hits; also: % is scaled to controls: 0 for no effect and ±100 for the full control effect; nearly all actives have a fitted effect of over 65% in size
Target sequence (O75874 whole entry R132H, stated change not applied): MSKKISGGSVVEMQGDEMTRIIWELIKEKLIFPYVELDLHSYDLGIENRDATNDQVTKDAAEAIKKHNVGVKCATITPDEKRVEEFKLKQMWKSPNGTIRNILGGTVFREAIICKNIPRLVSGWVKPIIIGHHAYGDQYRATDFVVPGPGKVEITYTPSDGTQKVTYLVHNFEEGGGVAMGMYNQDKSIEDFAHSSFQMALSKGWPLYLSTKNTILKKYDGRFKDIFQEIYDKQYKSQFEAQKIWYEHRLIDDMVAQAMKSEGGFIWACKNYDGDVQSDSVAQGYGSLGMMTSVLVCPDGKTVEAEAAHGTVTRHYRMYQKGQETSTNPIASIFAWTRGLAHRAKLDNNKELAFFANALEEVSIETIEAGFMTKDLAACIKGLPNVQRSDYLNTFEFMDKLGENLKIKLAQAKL
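IDH1-R132H (0.5 ug/mL dispensed) in pH 7.5 Tris buffer was preincubated 30 min with compound, then given a substrate mix of 0.016 mM NADPH and 2 mM alpha-KG for 80 min at room temperature; remaining NADPH was read by diaphorase/resazurin fluorescence.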
Nrf2 activator = qHTS of Nrf2 Activators. AREc32 ARE-luciferase reporter (MCF7-derived line), luminescence, 24 h. Potency, µM (highest dose often 46.1 µM), inactives show top-dose activation, usual class: activators. 410,000 compounds, 0.31% hits. AID 624171, 2012; also: % of control where 0% means no effect; nearly all actives have a fitted effect of over 65% in size
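Reporter line AREc32 (ARE-Fluc), seeded overnight in OPTI-MEM with 5% FBS; compound pin-transferred, 24 hr at 37 deg C, 5% CO2; luminescent read-out.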
Nrf2 inh = Nrf2 qHTS screen for inhibitors. A549 ARE-Fluc reporter, luciferase luminescence, 18-24 h. AID 504444, 2011. 360,000 compounds, 2.1% hits. Potency, µM (highest dose often 46 µM), without a hit: top-dose activity change, negative = inhibition, hits mostly inhibitors; also: % is scaled to controls: 0 for no effect and ±100 for the full control effect; nearly all actives have a fitted effect of over 60% in size
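Concentration-response testing used A549 ARE_Fluc cells at 5000 cells/well. Following an 18-24 h compound incubation, viability was read by fluorescence (Ex 405/Em 525) and luciferase output by luminescence.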
ELG1 FLuc counter = qHTS screen for small molecules that inhibit ELG1-dependent DNA repair: Hit Confirmation in Cell-Based Luciferin Assay; shares compounds with ELG1 repair inh; cell-free firefly luciferase luminescence counter-screen, ViewLux; Potency, µM (titrated, usually from 46.1 µM), for inactives: at the top dose activity change, negative = inhibition, actives largely listed as inhibitors; 350 compounds, 3% hits; AID 624247, 2012; also: % is scaled to controls: 0 for no effect and ±100 for the full control effect
ELG1 Luc conf = HTS assay for small molecules that inhibit ELG1-dependent DNA repair in human embryonic kidney (HEK293T) cells expressing luciferase-tagged ELG1: Hit Confirmation | shares compounds with ELG1 repair inh | Potency, µM (doses to about 46.1 µM), inactives show at the highest dose activity change, negative = inhibition, actives largely listed as inhibitors | 670 compounds, 68% hits | AID 624248, 2012 | HEK293T ELG1-luciferase levels, luminescence; cells co-treated with 5-fluorouridine; also: % is scaled to controls: 0 for no effect and ±100 for the full control effect; nearly all actives have a fitted effect of over 55% in size
ELG1-Luc MMS = confirmation of human ELG1 repair inhibitors, MMS stimulated; shares compounds with ELG1 repair inh; HEK293T luciferase-tagged ELG1 level, MMS stimulated; Potency, µM (series often up to 46.1 µM), inactives show at the top dose activity change, negative = inhibition, actives largely listed as inhibitors; 670 compounds, 53% hits; AID 624249; also: % is scaled to controls: 0 for no effect and ±100 for the full control effect; nearly all actives have a fitted effect of over 60% in size
ELG1 5FU viab = qHTS screen for small molecules that inhibit ELG1-dependent DNA repair: Hit Confirmation with 5FU Viability; cell viability with 5-FU, ELG1-dependent repair; AID 624250, 2012; shares compounds with ELG1 repair inh; Potency, µM (series often up to 46.1 µM), for inactives: at the top dose activity change, negative = viability loss, most hits filed as cytotoxic; 670 tested, under 10 active;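 also: ELG1-luc HEK293T cells cotreated with 5-fluorouridine at 10 µM final; viability measured 16 h after compound addition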
ELG1 MMS viab = qHTS screen for small molecules that inhibit ELG1-dependent DNA repair: Hit Confirmation with MMS Viability | Potency, µM (titrated, usually from 46.1 µM), for inactives: top-dose activity change, negative = viability loss, actives largely listed as cytotoxic | Cell viability with MMS, ELG1-dependent DNA repair | 670 compounds, 33% hits | AID 624251, 2012 | shares compounds with ELG1 repair inh;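 also: ELG1-luc HEK293T cells co-treated with 10 µM MMS; viability read 16 h after compound addition; % is scaled to controls: 0 for no effect and ±100 for the full control effect; nearly all actives have a fitted effect of over 60% in size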
ELG1 unstim viab = qHTS screen for small molecules that inhibit ELG1-dependent DNA repair: Hit Confirmation with Unstimulated Viability Assay; shares compounds with ELG1 repair inh; cell viability counter-screen, unstimulated, luminescence; Potency, µM (titrated, usually from 45.9 µM), for the others: at the highest dose activity change, negative = loss of viability, hits mostly cytotoxic; 900 compounds, 8% hits;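 also: compound exposure lasted 16 hours before reading; % is scaled to controls: 0 for no effect and ±100 for the full control effect; nearly all actives have a fitted effect of over 55% in size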
FLuc enzyme = qHTS screen for small molecules that inhibit ELG1-dependent DNA repair: Hit Confirmation in Biochemical Luciferin Assay; shares compounds with ELG1 repair inh; Potency, µM (doses to about 57.5 µM), inactives show at the highest dose activity, negative = inhibition, usual class: inhibitors; 350 compounds, 10% hits; purified firefly luciferase, luminescence counter-screen; also: % is scaled to controls: 0 for no effect and ±100 for the full control effect
An asterisk follows results filed as active; ? = inconclusive; . = no result given; [ ] = dose if it differs, or a comment. Only some compounds are listed: those with a hit (about 3.8% of all), similar ones and a draw of the others. Calls follow the shape of the dose curve; as a rule, active = well fitted curve in the direction sought with a large enough effect; inconclusive = small, poorly fitted or top-dose-only effect, or another doubt; inactive = no such curve, though single readings can be large; an effect the other way counts as inactive or inconclusive. Potency is read from the fitted curve at half-maximal effect.

SMILES	ELG1 repair inh	A549 viability	IDH1 R132H inh	Nrf2 activator	Nrf2 inh	ELG1 Luc conf	ELG1-Luc MMS	ELG1 5FU viab	ELG1 MMS viab	ELG1 unstim viab	others
COc1cc(C(=O)NCCOc2cc(C)ccc2C(C)C)cc(OC)c1OC	4.6µM*	-4%	5%	0%	-60%	14µM*	7.1µM*	-4%	5.6µM*	?
O=C(Nc1ccccc1)c1nc[nH]c1C(=O)NCCNC(=O)c1[nH]cnc1C(=O)Nc1ccccc1	2.3µM*	-9%	-6%	1%	-2%	5µM*	4.4µM*	-1%	?	16µM*
CCCc1cc(C(=O)N/N=C/c2cccn2C)cs1	?	0%	10%	1%	9%	.	.	.	.	.
CCOC(=O)N1CCN(C(=O)CSCC(=O)Nc2nc(-c3ccc(OC)cc3)cs2)CC1	0%	9%	10%	6%	16%	.	.	.	.	.
CC(C)(C)OC(=O)C[C@@H]1C/C=C\C[C@@H](CC(=O)N[C@H](CO)Cc2ccccc2)C(=O)N2CCC[C@H]2COC1=O	2.9µM*	-9%	-7%	-1%	7%	?	?	-2%	-7%	?
COC(=O)C1=C[C@@H](C(=O)OC)C2C3=C(C(=O)[C@@]2(C)NC(=O)c2ccccc2)[C@H](C)[C@@H]2C(=O)NC(=O)[C@@H]2[C@@H]3C1 (stereo partly drawn)	.	7%	.	.	2%	.	.	.	.	.
Cc1[nH]nc2ncc(C(=O)c3ccccc3O)cc12	2.5µM*	.	8%	2%	?	3.5µM*	10µM*	?	?	-8%
O=C(Nc1ccc(N2CCCCC2)cc1)c1ccc([N+](=O)[O-])o1	?	?	17%	?	?	.	.	.	.	.
COc1cc(NC(=O)c2ccco2)c(OC)cc1NC(=O)c1cc(OC)c(OC)c(OC)c1	?	8%	8%	0%	-9%	.	.	.	.	.
O=C(Nc1cccc2nsnc12)c1ccc2c(c1)OCO2	?	-1%	7%	5%	?	.	.	.	.	.
COc1ccc(NC(=O)C2CCN(c3ncnc4c3nc3n4CCCCC3)CC2)cc1Cl	1.8µM*	-5%	-4%	0%	-6%	3.2µM*	?	?	?	?	ELG1 FLuc counter=7%;FLuc enzyme=-4%
COc1cccc(N=C2CC(C)(C)CC(=O)/C2=C(/O)c2ccccc2)c1	-22%	0%	6%	0%	4%	.	.	.	.	.
CCc1c(C)sc2c1CCN(Cc1cccc(OC)c1)C2c1ccccc1 (stereo not drawn)	.	?	-2%	-1%	.	.	.	.	.	.
Cc1cc(NNC(=O)Nc2cccc(Cl)c2)nc2c1c(C)nn2C	0.73µM*	.	.	.	.	?	0.79µM*	-2%	1µM*	-10%	ELG1 FLuc counter=-8%;FLuc enzyme=-1%
O=C(Nc1ccc(F)cc1)c1ccc(NC(=O)C2CCCO2)cc1 (stereo not drawn)	?	-2%	1%	2%	-5%	.	.	.	.	.
COCCn1c(C(C)C)nc2oc3ccccc3c(=O)c2c1=O	1.4µM*	-4%	2%	4%	?	5%	11%	10%	8%	12%
O=C(c1ccc(Cl)c(S(=O)(=O)N2CCOCC2)c1)N1CCN(c2ccccc2)CC1	0.082µM*	6%	-3%	3%	-5%	?	-2%	-7%	-17%	?	ELG1 FLuc counter=48%;FLuc enzyme=-7%
CCCCCn1c(CCCNC(=O)c2ccccc2)nc2ccccc21	.	-1%	7%	4%	-9%[9.27 µM]	.	.	.	.	.
Cc1cccc(C(=O)N2CCc3cc(CNC(=O)c4ccc(Br)o4)ccc32)c1	.	-10%	-15%	-1%	.	.	.	.	.	.
Nc1nnc(-c2ccncc2)s1	-18%	0%	-2%	0%	8%	.	.	.	.	.
COc1ccc(S(=O)(=O)Nc2ccc3c(c2)n(C)c(=O)n3C)cc1C	?	-10%	-2%	14%	?	.	.	.	.	.

Screening results from PubChem BioAssay.
